CBFb RUNX1 block: blocks binding between human CBF-beta and RUNX1 | Potency, µM (series often up to 59.8 µM), usual class: inhibitors | AlphaScreen CBFb-His/RUNX1-biotin binding, biochemical | 230,000 tested, under 10 active | Q01196+Q13951
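Read-out: AlphaScreen. Format: His-CBF-beta with biotinylated RUNX1 (30 nM each) preincubated 20 min, compound 15 min, Ni-chelate plus streptavidin beads 90 min; room temperature throughout.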
HPGD block: blocks human HPGD enzyme activity | AID 894 | purified HPGD, NADH fluorescence kinetic, PGE2 substrate | 150,000 compounds, 4.3% hits | Potency, µM, actives largely listed as inhibitors; active means well fitted inhibition curve with a large enough effect, not every such curve was filed as active; inconclusive means small, poorly fitted or top-dose-only effect, or another doubt; inactive means no such curve, though single readings can be large or run the other way
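20 nM HPGD preincubated 15 min at room temperature with compound in 50 mM Tris-HCl pH 8, 0.01% Tween 20. Started with 1 mM NAD+ and 30 uM prostaglandin E2; NADH fluorescence (360/450 nm) read 5 times over 30-s intervals, last minus first.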
PNC assembly inh: blocks assembly of the perinucleolar compartment; 140,000 compounds, 3.1% hits; activity change (PNC), negative = inhibition, % at 10 µM; AID 2417; PC3M PTB-GFP, PNC prevalence imaging, 16 h; active compounds read low;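 active means readout at or below -70, meaning at least 70% loss of cells showing the perinucleolar compartment, a nuclear body marking cancer cells; inconclusive means readout between -30 and a set limit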
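PC3M cells stably expressing PTB-GFP, 750–1000 cells/well, treated 16 h at 37 °C with compound (23 nl of library stock), in duplicate. After paraformaldehyde fixation and Hoechst stain, imaged at 20x; PNC prevalence scored by image analysis.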
ALDH1A1 block: inhibitors of human aldehyde dehydrogenase 1A1; P00352; Purified ALDH1A1, NADH fluorescence, propionaldehyde substrate; Potency, µM (doses to about 75.3 µM), hits mostly inhibitors; 220,000 compounds, 7.3% hits; AID 1030; active means well fitted inhibition curve with a large enough effect, not every such curve was filed as active; inconclusive means small, poorly fitted or top-dose-only effect, or another doubt; inactive means no such curve, though single readings can be large or run the other way
Target sequence (P00352 whole entry, looked up): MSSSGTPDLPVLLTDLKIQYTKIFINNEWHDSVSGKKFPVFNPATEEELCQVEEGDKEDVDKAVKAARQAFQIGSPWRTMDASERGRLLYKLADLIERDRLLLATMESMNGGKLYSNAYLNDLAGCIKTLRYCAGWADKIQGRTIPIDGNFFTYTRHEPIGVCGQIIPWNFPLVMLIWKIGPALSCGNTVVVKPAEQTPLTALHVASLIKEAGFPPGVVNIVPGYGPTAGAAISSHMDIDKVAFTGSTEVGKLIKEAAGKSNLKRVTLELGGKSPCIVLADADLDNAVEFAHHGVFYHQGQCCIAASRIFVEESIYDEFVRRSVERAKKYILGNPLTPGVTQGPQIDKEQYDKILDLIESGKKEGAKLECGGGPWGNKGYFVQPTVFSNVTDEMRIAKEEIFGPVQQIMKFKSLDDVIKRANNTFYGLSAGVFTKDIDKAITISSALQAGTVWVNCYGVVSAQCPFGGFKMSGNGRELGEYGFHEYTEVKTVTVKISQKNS
HTT ATP protect: Huntington cell model cytoprotection by ATP luminescence. PC12 HTT-Q103 induced, cytoprotection, ATP luminescence, 40 h. Potency, µM (doses to about 56.4 µM), most hits filed as activators. 230,000 compounds, 0.14% hits. AID 1471; further: nearly all actives have a fitted effect of over 45% in size
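Readout: ATPlite luminescence (ATP level). Model: stable PC12, inducible Htt exon1 Q103-GFP. Inducer: tebufenozide, 100 nM final. Compounds: dose series. No G418 in medium.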
HttQ103 aggreg: mutant huntingtin aggregation inhibition; PC12 HttQ103-GFP aggregates, Acumen cytometry, 40 h; Potency, µM (series often up to 46.1 µM), hits mostly inhibitors; 220,000 compounds, 1.1% hits; further: nearly all actives have a fitted effect of over 60% in size
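PC12 cells stably carrying ecdysone-inducible HTT exon 1 Q103–GFP were induced with tebufenozide (100 nM final) and treated with library compounds in titration. GFP aggregates in lysates were counted by laser scanning cytometry.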
Hits are given with their value; – = inactive; ? = inconclusive; · = no result shown; [ ] = dose if it differs, or a comment. Compounds with a hit are over-represented: about 11% of the library has one in this group of screens. Unless noted, the call rests on the fitted dose curve; in most records, active means well fitted curve in the direction sought with a large enough effect; inconclusive means small, poorly fitted or top-dose-only effect, or another doubt; inactive means no such curve, though single readings can be large; an effect the other way counts as inactive or inconclusive.

SMILES	CBFb RUNX1 block	HPGD block	PNC assembly inh	ALDH1A1 block	HTT ATP protect	HttQ103 aggreg
COc1cccc(Cn2c(=O)c(-c3cc(F)cc(F)c3)nc3cnc(N4CCOCC4)nc32)c1	·	·	·	–	–	·
O=C(Nc1ccc2c(c1)OCCO2)c1ccc(Cl)c(S(=O)(=O)N2CCOCC2)c1	–	–	–	5µM	–	–
O=C(Cn1c(=O)n(Cc2ccccc2)c(=O)c2ccccc21)NCc1ccco1	–	–	?	–	–	–[9.22 µM]
N=c1c2c(n(Cc3ccc(Cl)c(Cl)c3)c3c1CCC3)CCCC2	–	·	–	–	–	–
CC1Cc2c(COc3ccccc3)nc3c(c2CO1)CN(CCOc1ccccc1)CC3 (centres undefined)	–[13.1 µM]	·	·	–[13.5 µM]	–[10 µM]	·
Cc1ccc(OCCOc2cccc3ccc(C)nc23)c([N+](=O)[O-])c1	–	·	·	14µM	–[10 µM]	–
O=C(c1ccco1)N1CCN(C(c2ccccn2)c2nnnn2C2CCCC2)CC1 (centres undefined)	–	–	–	13µM	–[10 µM]	–
Cc1cccc(C(=O)n2c(=S)nc3cc(C)ccn32)c1	–	·	·	?	–[10 µM]	–[9.22 µM]
CCCn1c(C)nc2c(N3CCC(N4CCN(C)CC4)CC3)nc(C)nc21	–	–	·	–	–	·
Cc1ccc(-n2c(-c3ccccc3)c[n+]3c2CCc2ccccc2-3)c(C)c1	–	·	·	–	–	3.16µM
CCC(=O)Nc1ccc(C(=O)CSc2nnc(-c3ccccc3F)n2CCc2ccccc2)cc1	–	–	–	22.4µM	–[1.9 µM]	–
CCOC(=O)C1=C(N)Oc2ccc(Br)cc2C1C(C#N)C(=O)OCC (centres undefined)	–	·	·	15.8µM	–	·
CCOc1ccc(NS(=O)(=O)c2ccc3c(c2)CCN3C(=O)CCC(=O)O)cc1	–	–	–	–	–	–
N#Cc1cnn(CC2CCCCC2)c1N	–	–	-97	–	–	–
COc1ccc(-c2cc(-c3n[nH]c(=S)n3-c3cc(OC)ccc3OC)[nH]n2)cc1	–	?	–	20µM	·	–
O=S(=O)(c1ccc(Cl)c(S(=O)(=O)N2CCCC2)c1)N1CCCC1	–	·	·	–	–[10 µM]	–[9.22 µM]
O=C(COC(=O)c1cnccn1)c1ccc(OC(=O)c2ccccc2)cc1	–	–	-126	–	–[10 µM]	–
CCCCNc1nc(C)nc2c1nc(-c1ccccc1)n2C(C)CCCN(CC)CC (centres undefined)	–	?	·	?	–	·
CN(Cc1ccco1)c1ncncc1-c1cccnc1	·	·	·	?	–	·
CCCC(c1nnnn1C(C)(C)CC)N(Cc1ccco1)Cc1cc2ccc(OC)cc2[nH]c1=O (centres undefined)	–	–	–	32µM	–	?
COC(=O)CCC(=O)Nc1cc(S(=O)(=O)Nc2ccc(Cl)cc2)ccc1N1CCOCC1	–	?	?	20µM	–[1.9 µM]	–
COc1c(O)cc2c(c1O)C1OC(CO)C(O)[C@H](O)[C@H]1OC2=O (some centres undefined)	·	–	·	–	·	·
CN1CC(O)C2=CC(=O)C(=O)C=C21 (centres undefined)	?	·	·	–	–	·
Fc1ccc(Nc2ncncc2-c2ccccc2C(F)(F)F)cc1	·	·	·	?	–	·
COC(=O)C(/C=C/C(C)Cc1cc(Br)cc(OCc2ccccc2)c1OC)OCc1ccccc1 (centres undefined)	–[13.1 µM]	·	·	–[13.5 µM]	–[10 µM]	·
SMILES	CBFb RUNX1 block	HPGD block	PNC assembly inh	ALDH1A1 block	HTT ATP protect	HttQ103 aggreg
COc1ccc(NS(=O)(=O)c2ccc(C(=O)N3CCN(Cc4ccccc4)CC3)cc2)cc1	–	·	·	3.16µM	·	–
COc1ccc(NC(=O)c2cc3c(s2)CCC3)cc1S(=O)(=O)N1CCOCC1	–	–	–	0.56µM	–	–
CN1CCN(C2CCCCCC2)CC1	–	–	-118.9	–	–[10 µM]	–
C/C(CC(=O)Nc1ccccn1)=N\NC(=O)c1ccc2ccccc2c1	–	–	?	5.6µM	–[10 µM]	–
COCCNC(=S)N1CCc2cc(OC)c(OC)cc2C1c1cccs1 (centres undefined)	–	·	·	–	–	–
Cc1cc(C)c(C(N)=O)c(Nc2cccc(Cl)c2)n1	–	–	-100.0	–	–[10 µM]	–
O=C(CN1CCOCC1)NC1CC2CCC1C2 (centres undefined)	–	–	?	25µM	–[10 µM]	–
CCCCCc1c(C)nc(N2CCc3ccccc3C2)[nH]c1=O	–	–	-117	–	–	–
CC1CCN(CC(=O)Nc2ccc(Br)cc2[N+](=O)[O-])CC1	–	·	·	–	–	–
CN(C)C(=O)c1ccc(-c2cc(NCc3ccccc3)ncn2)cc1	·	·	·	?	–	·
CC(C)(CCC(C)(C)c1ccccc1)c1ccccc1	·	–	·	–[13.5 µM]	–[10 µM]	·
CCCCN1C(C)=CC(=C2C(=O)c3ccccc3C2=O)C=C1C	–	·	·	14.1µM	–	–
COc1ccc(OCCOCCOc2ccc(C)cc2[N+](=O)[O-])cc1	–	?	–	25µM	–[0.074 µM]	–
O=C(NCC1CCCO1)c1ccc(COc2ccc(Cl)cc2)cc1 (centres undefined)	–	·	·	–	·	–
Cc1ccc(C(=O)CC2(O)C(=O)N(C)c3ccccc32)s1 (centres undefined)	–	·	·	–	–	–
COCCN(CCOC)S(=O)(=O)c1ccc(C(=O)Nc2nc(-c3ccccc3)c(C(=O)c3ccccc3)s2)cc1	–	–	–	?	–[10 µM]	–
Cc1ccc(Cl)cc1NC(=S)N(CCN(C)C)C(C)c1ccccn1 (centres undefined)	·	·	·	–	–	–
O=C(NCCSc1ccccc1)c1cncc(Br)c1	–	–	–	25.1µM	–	–[9.22 µM]
O=C(Nc1ccc(S(=O)(=O)N2CCOCC2)cc1)c1ccc2c(c1)OCO2	–	·	·	·	–[10 µM]	–[9.22 µM]
COc1ccc(-n2c(=O)c3ccccc3n(CC(=O)Nc3cc(C)on3)c2=O)cc1OC	–	–	–	–	–	–
C/C(CCc1oc2ccc(Cl)cc2c1-c1ccc(C)o1)=N\O	–	32µM	?	4.5µM	–[10 µM]	–
O=C(NC1CCCCC1)c1nc2c(nnn2Cc2ccccc2Cl)c(=O)[nH]1	–	4.5µM	?	?	–[10 µM]	?
C=C(C)COc1ccc(-c2[nH]ncc2Oc2ccccc2OCC)c(O)c1	–	18µM	-117	1.6µM	–	?
COc1ccc2[nH]c3c(N4CC(C)OC(C)C4)ncnc3c2c1 (centres undefined)	–	?	–	?	–	–
NC(=O)C1=C[C@@H](c2ccc(C(F)(F)F)cc2)C[C@@H](OCCCCO)O1	–	·	·	–	–[10 µM]	–[9.22 µM]
COc1cccc(NC(=O)C2CCCN(S(=O)(=O)c3cccc4nonc34)C2)c1 (centres undefined)	–	·	·	–	–	–
COc1ccc([N+](=O)[O-])cc1NC(=O)c1ccco1	–	·	·	–	–[10 µM]	–[9.22 µM]
O=c1c2ccccc2oc2cc(O)c(C3COCC(CO)C(O)C(O)C3O)c(O)c12 (centres undefined)	–	–	·	?	–[1.9 µM]	·
COc1ccccc1-n1c(SCC(=O)Nc2ccc(F)cc2)nc2c(c1=O)SCC2	–	–	–	11µM	–[10 µM]	–

Screens from PubChem BioAssay.
